Experimental data as given in PubChem BioAssay (Tox21).
Results filed as inconclusive are left out. A call without a number means that no potency is given here. Calls of active or inactive are those of the source. Unless noted, calls follow the shape of the dose curve; as a rule, active = well fitted curve in the direction sought with a large enough effect in the repeat runs; inconclusive = weak or mixed curves; inactive = no such curve, though single readings can be large; an effect the other way counts as inactive or inconclusive.

Assays:
[1] = qHTS assay to identify small molecule antagonists of the retinoid acid receptor (RAR) signaling pathway - cell viability counter screen (AID 1159551); details: C3RL4 cells viability, ATP luminescence (CellTiter-Glo), 6 h; series mostly up to 92.4 µM; also: nearly all actives have a fitted effect of over 35% in size
In short: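 Following overnight attachment, C3RL4 reporter cells received DMSO-dissolved compounds and then retinol (1 uM final). Six hours later at 37 C, ATP content was measured by CellTiter-Glo luminescence.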

[2] = qHTS assay to identify small molecule agonists of the RXR signaling pathway - cell viability counter screen (AID 1159529); details: RXR-alpha-bla HEK293T viability, CellTiter-Glo, 16 h; series mostly up to 76.8 µM;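 also: HEK 293T cells carrying an RXR-alpha UAS beta-lactamase reporter; nearly all actives have a fitted effect of over 50% in size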
In short: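 RXR-alpha-UAS-bla HEK 293T cells in medium with 2% charcoal-stripped FBS were preincubated 5 hr, then exposed to compounds for 16 hr at 37 C. Viability was read as CellTiter-Glo luminescence after 30 min at room temperature.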

[3] = qHTS assay to identify small molecule antagonists of the estrogen related receptor (ERR) signaling pathway - cell viability counter screen (AID 1224818); details: ERR reporter cell line viability counter screen; series mostly up to 46.1 µM;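 also: viability measured after 17.5 h of compound exposure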
In short: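 Here, ERR cells are plated at 2,000 cells per well, allowed 6 h to attach, and treated with compounds in DMSO for 17.5 h at 37 C. CellTiter-Fluor is then added and fluorescence read after 30 min.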

[4] = qHTS assay to identify small molecule antagonists of the estrogen related receptor (ERR) signaling pathway (AID 1224819;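 also: luminescence from an ERR-driven luciferase reporter measured with One-Glo reagent; nearly all actives have a fitted effect of over 50% in size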); details: ERR reporter cell line, luciferase inhibition; series mostly up to 46.1 µM
In short: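 LOPAC library screened for antagonism as reduced One-Glo luminescence in ERR reporter cells (2,000/well). Compounds were added after 6 h pre-incubation and left 18 h at 37C; reading followed a 30 min room-temperature reagent step.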

[5] = qHTS assay to identify small molecule agonists of the estrogen related receptor (ERR) signaling pathway (AID 1224820); details: ERR reporter cell line, luciferase agonist mode; series mostly up to 46.1 µM
In short: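 Cells: ERR line from NTP, 2,000/well. Pre-incubation 6 h, 37 C/5% CO2. Compound (DMSO) pin transfer, 18 h 37 C. One-Glo, 30 min RT, luminescence.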

[6] = qHTS assay to identify small molecule antagonists of the estrogen related receptor signaling pathway with the pleiotropic PPARgamma coactivator (PGC) cell viability counter screen (AID 1224822;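 also: viability read after 17.5 h compound exposure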); details: ERR/PGC reporter cell line viability counter screen; series mostly up to 46.1 µM
In short: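 qHTS format, DMSO compound stocks pin-transferred onto PGC/ERR cells 6 h after plating; 17.5 h exposure at 37 C, then CellTiter-Fluor fluorescence.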

[7] = qHTS assay to identify small molecule agonists of the estrogen related receptor signaling pathway with the pleiotropic PPARgamma coactivator (PGC) (AID 1224823); details: ERR/PGC reporter cell line, luciferase agonist mode; series mostly up to 46.1 µM
In short: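 Steps: plate PGC/ERR cells at 2,000 cells/well; incubate 6 h, 37 C/5% CO2; pin-transfer compounds (DMSO); incubate 18 h, 37 C; add One-Glo; 30 min RT; read luminescence.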

[8] = tested on: estrogen-related receptor alpha (ERRalpha) with PGC-1alpha coactivator, human; experiment: qHTS assay to identify small molecule antagonists of the estrogen related receptor signaling pathway with the pleiotropic PPARgamma coactivator (PGC) (AID 1224821; calls by dose curve;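 also: lower luminescence signal means antagonism of PGC/ERR signalling; nearly all actives have a fitted effect of over 50% in size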); details: ERR/PGC reporter cell line, luciferase, antagonist mode; series mostly up to 46.1 µM
In short: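 Luminescent read-out (One-Glo, 30 min at room temperature) following 18 h treatment of PGC/ERR cells at 37 C with compounds delivered in DMSO. Cells had settled 6 h at 37 C/5% CO2 before dosing.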

CCCCCCCC#N
Potency [1]: inactive

CN(C)CCOC(c1ccccc1)c1ccc(Br)cc1 (stereo not drawn)
Potency [1]: inactive

c1ccc(C(O[C@H]2CCCN(CCc3ccc4c(c3)OCO4)C2)c2ccccc2)cc1
Potency [1]: inactive

CN1CCC(N(Cc2cccs2)c2ccccc2)CC1
Potency [1]: inactive

CCC(CC)Nc1ccc(C)c(C)c1
Potency [1]: inactive

CCCCCCCCCCCCCCCCOS(=O)(=O)O
Potency [1]: inactive

c1ccc(-c2ccccn2)nc1
Potency [2]: inactive
Potency [1]: inactive
outcome [3]: inactive
Potency [4]: inactive
outcome [5]: inactive
outcome [6]: inactive
outcome [7]: inactive

O=C(O)c1ccco1
Potency [1]: inactive

COc1ccc(C(=O)Nc2nc3ccccc3c(NCc3ccccc3)c2C#N)cc1
Potency [1]: inactive

S=C([S-])NCCNC(=S)[S-].[Mn+2]
Potency [1]: inactive

CCCC(=O)Nc1ccc(O)c(C(C)=O)c1
Potency [1]: inactive

COS(=O)(=O)C(F)(F)F
Potency [1]: inactive

CCCn1cnc2c1c(=O)n(CCCCC(C)=O)c(=O)n2C
Potency [2]: inactive
Potency [1]: inactive
outcome [3]: inactive
Potency [4]: inactive
outcome [5]: inactive
Potency [8]: inactive
outcome [6]: inactive
outcome [7]: inactive

CCCCNc1ccc(C(=O)OCCOCCOCCOCCOCCOCCOCCOCCOCCOC)cc1
Potency [1]: inactive

COc1ccnc(CS(=O)c2nc3ccc(OC(F)F)cc3[nH]2)c1OC (stereo not drawn)
Potency [1]: inactive
